Reference: ChEMBL document CHEMBL3988442, “University of Dundee, Small-Polar-MMV Screening Library” (2021)

Columns and labels:
[1] = target: T1, Aspartate--tRNA(Asp/Asn) ligase (Mycobacterium tuberculosis (strain ATCC 25618 / H37Rv)) (UniProt P9WFW3); assay: Assay for Asp RNA synthetase-1 from Mycobacterium tuberculosis; format: functional; design: scale not given: direction of the effect not stated beside the values; settings: 30 µM; also: in the data most compounds retested in dose-response had high values
T1 sequence (whole entry): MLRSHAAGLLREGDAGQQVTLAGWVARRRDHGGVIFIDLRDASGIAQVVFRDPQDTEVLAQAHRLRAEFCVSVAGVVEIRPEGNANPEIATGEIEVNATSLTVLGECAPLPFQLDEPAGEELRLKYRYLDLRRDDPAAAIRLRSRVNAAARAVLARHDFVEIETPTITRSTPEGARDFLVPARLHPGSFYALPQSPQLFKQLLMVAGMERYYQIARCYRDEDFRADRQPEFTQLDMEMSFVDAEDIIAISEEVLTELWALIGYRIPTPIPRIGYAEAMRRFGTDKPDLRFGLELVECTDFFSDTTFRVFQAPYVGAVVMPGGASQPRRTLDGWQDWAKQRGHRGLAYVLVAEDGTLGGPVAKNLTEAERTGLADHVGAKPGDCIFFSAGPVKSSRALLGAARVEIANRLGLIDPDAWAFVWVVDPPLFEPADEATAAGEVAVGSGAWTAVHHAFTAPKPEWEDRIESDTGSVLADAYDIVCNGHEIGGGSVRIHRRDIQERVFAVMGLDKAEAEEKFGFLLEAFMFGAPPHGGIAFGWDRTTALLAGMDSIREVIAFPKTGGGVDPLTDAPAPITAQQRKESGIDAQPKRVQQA

[2] = target: Shiga toxin 2 (Escherichia coli O157:H7) (UniProt P09385+P09386); assay: E. coli 0.157:H7 Shiga Toxin SOP - stx2 screening assay; format: functional; design: scale not given: direction of the effect not stated beside the values; settings: 30 µM

Compound	Percent Effect [1] [%]	Percent Effect [2] [%]
COc1ccc(CN(Cc2cncn2C)CC2CCCO2)c(OC)c1 (configuration not stated)	7.91	11.4
Cc1nnc(N2CCC(CN(C)C(C)C)CC2)c(C#N)c1C	-0.173	-25
Cc1ccccc1CN1CCN(Cc2nccn2C)CC1	-1.8	13.3
CC(Cn1ccnc1)NC(=O)C1(c2ccc3c(c2)OCCO3)CCCC1 (configuration not stated)	-0.0286	-20.7
Cc1cc(NC(=O)CN2CCCC2c2noc(C3CC3)n2)no1 (configuration not stated)	0.92	-26.9
Cc1ccc(S(=O)(=O)N2C[C@H]3C[C@H](NC(=O)c4ccn(C)n4)[C@H]3C2)cc1	1.35	-2.81
Cc1cnc2n(c1=O)CC(C(=O)Nc1ccccc1Cl)CS2 (configuration not stated)	-5.41	-4.63
CCc1nc(CN2CCCN(c3ncnc4ccccc34)CC2)no1	13.7	-69.3
O=C(NCc1cc[nH]n1)NCC(O)c1ccc(F)cc1F (configuration not stated)	4.01	-25
CC(C)n1c(=O)nc2n1C(=O)N(c1ccc(F)cc1)C2	2.49	2.99
CCNc1cc2c(nn1)CCN(C(=O)c1ccc3cc[nH]c3c1)C2	2.23	-3.04
COc1ncccc1CNC(=O)c1cccc(C)n1	-1.63	-24.7
O=C(O)CCc1cccc(C2CCCN2Cc2ccc(F)c(F)c2)n1 (configuration not stated)	-0.372	2.71
CCOC(=O)C1CCN(Cc2csc(C(C)(C)C)n2)CC1	-9.34	-1.05
COCc1ncn2c1CN(C(=O)C1CC=CC1)CC2	1.48	0.0561
COCCOc1ccc(NC(=O)N2CCCC2c2cc(C)no2)cn1 (configuration not stated)	-5.36	25.9
COC[C@@H]1CC[C@H]2[C@H](CCN2S(=O)(=O)c2ccc(OC)cc2)O1	-2.58	1.36
CN(c1ccncn1)C1CC2(CCN(C(=O)c3cccs3)C2)C1 (configuration not stated)	-6.21	-35.5
CCOCCCNC(=O)c1cn(CC)nc1C	-4.5	-51.1
O=C(c1ccncn1)N1CCO[C@H]2[C@@H](OCc3cccnc3)CC[C@@H]21	5.42	-37.5
Cc1nc(CN2CCCC(N(C)Cc3nnsc3Cl)C2)no1 (configuration not stated)	-2.25	18.2
CN(CCCNc1cc(N2CCCC2CO)ncn1)S(C)(=O)=O (configuration not stated)	7.01	-30
CCN(CC(=O)NC(C)C)S(=O)(=O)N1CCCCCC1	-4.33	-4.09
CCN(C(=O)Nc1cccnc1OC)C1CC1	-1.21	-24.9
COc1cc(CNC(=O)c2c(C)noc2C(C)C)ccn1	-1.27	-44
Cc1nccn1-c1cc(CNC(=O)CCNC(=O)C2CCCC2)ccn1	-2.19	1.23

Compound	Percent Effect [1] [%]	Percent Effect [2] [%]
CN(C)CCN1CCCC12CCN(C(=O)c1cnccn1)CC2	1.96	0.984
Cc1ccc(Nc2nccc(C3CCCN(CC(=O)N(C)C)C3)n2)nc1 (configuration not stated)	-2.93	-28.3
O=C(c1ccc(F)cc1)N1C[C@@H]2OCCN(c3ncccn3)[C@@H]2C1	-0.874	-4.11
COc1cc(C(=O)Nc2c(C)noc2C)ccc1C	-3.4	-5.89
O=C(CCCc1ccc(F)cc1)N1C[C@@H](CN2CCOCC2)[C@@H](CO)C1	5.03	-6.96
COc1ccnc(N2CCN(C(=O)NCc3ccc(C)s3)CC2)n1	-2.05	31.8
CC(NC1(CNC(=O)Cn2cccn2)CCOCC1)c1ccccc1 (configuration not stated)	-0.24	10.6
Cc1nc(-c2ccccc2)n(CC(=O)NCC(C)C)n1	-3.61	22
CC(C)S(=O)(=O)NCC1CCCN(C(=O)c2ccc3c(c2)CCC3)C1 (configuration not stated)	6.5	1.33
Cc1cccc(CN2CCc3nnc(CN4CCCC4=O)n3CC2)n1	-2.89	3.17
Cc1n[nH]c(C2CN(C(=O)Cn3ccccc3=O)CCO2)n1 (configuration not stated)	-3.22	10.2
CNC(=O)[C@H]1C[C@@H]2CN(S(=O)(=O)c3ccccc3)C[C@@H]2N1C(C)=O	2.08	-6.09
COc1ccc(CNCc2ccnc(N3CCOCC3)c2)cc1OC	-2.66	-52.5
Cc1nc(COc2cccc(C#N)c2)no1	-0.618	0.222
CCn1cnnc1CNC(=O)N1CCN(c2cccc(OC)c2)CC1	0.152	-10.2
CC(C)C(C(=O)N1CCN(Cc2ccncc2)CC1)n1cncn1 (configuration not stated)	7.46	-21.4
COCCn1c2c(ccc1=O)CC(NS(C)(=O)=O)CC2 (configuration not stated)	2.72	-20.6
CCN1CCC(c2nc3ccc(NC(C)C)cn3n2)CC1	2.52	4.27
CCN1CCn2nc(CCC(=O)N3CCCC3)cc2C1	-0.386	-5.54
Cc1ccc(CNC(=O)CN2CCN(CC(O)c3ccco3)CC2)cc1 (configuration not stated)	-6.22	-10.6
Cc1nc(CN2CCCN(C(=O)C(C)OCC3CC3)CC2)cs1 (configuration not stated)	-3.97	-12.8
O=C(N[C@@H]1CN(c2ncccn2)C[C@@H]2CCCO[C@@H]21)c1cnccn1	4.51	-15.4
Cc1cccc(-c2ccc(C(=O)NCC(C)(C)C(N)=O)c(=O)[nH]2)c1	7.72	-21.6
CCC(=O)NCCc1cc(N2CCN(C(C)=O)CC2)nc(C2CC2)n1	-0.432	-2.36
CCOc1ccc(-n2nnc(C(=O)O)c2-c2ccccn2)cc1	12	-8.4
